Screening results as filed in PubChem BioAssay.
TEAD-YAP inh = TEAD-YAP interaction inhibition | HEK-TIYL cells, TEAD-Gal4/YAP UAS-luciferase luminescence | 1.4% of 640,000 active | inhibition, % at 9.12 µM | AID 1259422; in the data active = inhibition above about 32%
FBW7 act = human FBW7 E3 ligase activation, primary screen; Q969H0; AlphaScreen FBW7–phospho-cyclin E peptide binding, activator screen; normalized activity (activation), % at 26.1 µM; 0.13% of 650,000 active; AID 1259310; in the data active = normalized activity above about 1.9%;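 note: purified mutant Fbw7 with reduced substrate affinity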
Target sequence (Q969H0 whole entry, looked up): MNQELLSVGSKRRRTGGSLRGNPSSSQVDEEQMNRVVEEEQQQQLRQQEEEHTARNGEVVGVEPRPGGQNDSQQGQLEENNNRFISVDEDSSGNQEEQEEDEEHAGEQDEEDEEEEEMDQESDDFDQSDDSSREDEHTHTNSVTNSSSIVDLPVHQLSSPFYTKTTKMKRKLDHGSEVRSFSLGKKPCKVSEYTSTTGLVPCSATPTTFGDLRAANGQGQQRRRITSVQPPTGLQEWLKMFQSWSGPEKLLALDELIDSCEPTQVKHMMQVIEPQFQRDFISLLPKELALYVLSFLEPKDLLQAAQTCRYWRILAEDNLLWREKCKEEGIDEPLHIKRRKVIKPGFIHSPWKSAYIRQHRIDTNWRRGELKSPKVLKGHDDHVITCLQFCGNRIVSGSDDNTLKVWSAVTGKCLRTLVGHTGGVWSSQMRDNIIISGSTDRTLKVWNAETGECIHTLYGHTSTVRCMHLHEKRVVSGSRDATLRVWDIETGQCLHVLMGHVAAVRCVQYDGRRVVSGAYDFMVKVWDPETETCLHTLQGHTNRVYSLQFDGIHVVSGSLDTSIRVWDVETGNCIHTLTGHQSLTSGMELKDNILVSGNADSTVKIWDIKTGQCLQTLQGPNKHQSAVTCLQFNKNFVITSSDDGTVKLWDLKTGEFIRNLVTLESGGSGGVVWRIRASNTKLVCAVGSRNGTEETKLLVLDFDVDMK
GPR151 ag = activators of human GPR151 | PathHunter beta-arrestin GPR151 cells, luminescence | activation, % at 11.2 µM | 1% of 650,000 active; in the data active = activation above about 4.9%
MITF primary = inhibitors of human MITF. O75030. AlphaScreen MITF homodimerization, bead proximity signal. inhibition, % at 2.6 µM. 0.91% of 650,000 active; in the data active = inhibition above about 50%
Each line names hits and unclear results; the compound was inactive in the other large screens. Rows were chosen to be rich in hits. Some 3.4% of all compounds tested hit in one or more screens of this group.

O=C(N/N=C/c1ccccc1O)/C(=C/c1ccccc1)NC(=O)c1ccccc1	none
COc1ccc(C(=O)O/N=C(\N)c2ccccn2)c(OC)c1	TEAD-YAP inh 41
Nc1cccc(-c2nc3cc4ccccc4cc3[nH]2)c1	TEAD-YAP inh 50.2
CCOC(=O)c1cc(-c2ccccc2)n(CCCN2CCOCC2)c1C	none
CCOc1ccc(OCCOCCN2CCOCC2)cc1	none
CCOC(=O)c1c(N)sc(C(=O)Nc2ccc(C)c(Cl)c2)c1C	TEAD-YAP inh 35
O=C(NCCCN1CCCC1=O)C(=O)NCC(c1ccco1)N1CCOCC1 (stereo not given)	none
COc1ccc(CNC(=O)c2sc3nc(-c4cccs4)ccc3c2N)cc1	none
FC(F)(F)c1cc(Cn2c3ccccc3c3nc4ccccc4nc32)cc(C(F)(F)F)c1	FBW7 act 2.4
COc1ccc(OC)c(-n2c(C)cc(/C=C3/C(=N)N4OC(C)=CC4=NC3=O)c2C)c1	TEAD-YAP inh 48
COc1ccccc1OCC(=O)Nc1nccs1	none
Cc1sc(NC(=O)COc2ccccc2)c(C(N)=O)c1-c1ccccc1	TEAD-YAP inh 75
COc1cc(/C=N\NC(=O)COc2cc(C)ccc2C(C)C)cc(OC)c1O	TEAD-YAP inh 36
COCCNc1nc(-c2ccco2)ccc1C(=O)Nc1cccc(OC)c1	none
CC(C)c1ccccc1NC(=O)CCc1csc(NC(=O)c2ccc(F)cc2)n1	none
COc1ccc(C(=O)C2CCCN(S(=O)(=O)Cc3ccccc3)C2)c(C)c1 (stereo not given)	none
COC(=O)c1ccc(Nc2nc(NCc3ccco3)c3ccccc3n2)cc1	TEAD-YAP inh 75
Cc1ccc(NC(=O)Cc2nn(C)c(=O)c3ccccc23)cc1	TEAD-YAP inh 42
COC(=O)C1CC(=O)N(CCC(C)C)C12CCN(CCC(C)c1ccccc1)CC2 (stereo not given)	none
CS(=O)(=O)N(Cc1ccco1)C1CCN(CCc2cccs2)CC1	none
CCOC(=O)Cn1nc(C)c(NC(=O)c2ccccc2C)c1C	none
O=C(Nc1ncc([N+](=O)[O-])s1)c1ccc(Br)cc1	TEAD-YAP inh 64.8
O=S1(=O)Nc2c(ccc3cccnc23)-c2ccccc21	TEAD-YAP inh 60, MITF primary 88
CC1CCC(N2CC(=O)N(C3CCCCCCC3)C(c3ccc(F)cc3)C2=O)CC1 (stereo not given)	none
COc1cccc(-c2cnc3ccc(NC4CCC(O)CC4)nn23)c1 (stereo not given)	TEAD-YAP inh 64
Cc1nnc(NC(=O)c2ccc(Cl)c(S(=O)(=O)NC(C)(C)C)c2)s1	none
COc1cc(OC)cc(C(=O)c2ccc(C(=O)Nc3cc(C(C)C)c(O)cc3C)cc2)c1	TEAD-YAP inh 46.7
COc1cc(NC(=O)c2cnc(N3CCc4ccccc4C3)s2)cc(OC)c1OC	TEAD-YAP inh 42
Cc1nc2sccn2c1-c1csc(Nc2ccc(N(C)C)cc2)n1	TEAD-YAP inh 55
CCc1ccccc1NC(=O)CCC(=O)OCC(=O)c1ccc(C)cc1	none
COCCNc1ccc2ncc(-c3cccs3)n2n1	TEAD-YAP inh 37
O=C(COc1ccc(I)cc1)N/N=C/c1ccc([N+](=O)[O-])s1	none
CC1CC(C)CN(c2ncnc(N)c2[N+](=O)[O-])C1 (stereo not given)	TEAD-YAP inh 62
O=C(C(I)c1ccc(Br)cc1)N1CCOCC1 (stereo not given)	none
O=C(O)CNC(=O)c1ccc(Cl)c([N+](=O)[O-])c1	none
Cc1cnc(Nc2ccc(-n3ccnc3)cc2)nc1N	none
CCN(CC)CCn1c2ccccc2n2cc(-c3ccc(Cl)cc3)nc12	FBW7 act 4.3
CCN(CC)c1cc(C)nc(Nc2ccc(NC(=O)C(C)C)cc2)n1	TEAD-YAP inh 47.6
CN(C)C(=O)COc1cc(-c2cn[nH]c2)ccc1NC(=O)C1COc2ccc(F)cc2C1 (stereo not given)	none
CCOc1ccc(Nc2nc(-c3cc(OC)c(OC)c(OC)c3)nc3ccccc23)cc1	TEAD-YAP inh 40
CSc1ccc(CN2CCc3nnc(CNS(=O)(=O)c4ccccc4)n3CC2)cc1	none
N#C/C(C(N)=O)=C1\Oc2c(cc(O)cc2-c2ccccc2)S1	TEAD-YAP inh 37
CC(=O)Nc1ccc(NC(=O)CSc2nc3ccccc3s2)cc1	none
COc1ccc(-c2cc3nc4c(c(NCCN)n3n2)CCC4)cc1OC	none
COCCCNc1ncnc2c1cnn2-c1ccccc1	TEAD-YAP inh 43
COc1cc(OC)c(OC)cc1CN1CCN(c2ccccc2OC)CC1	none
CC(C)C[C@H]1NC(=O)[C@H]2CN(Cc3cnn(-c4ccccc4Cl)c3)CCN2C1=O	none
CCCCCCNc1nc(NCc2ccco2)nc(OCC)n1	none
COc1cccc(C2C(C#N)=C(N)Oc3c2ccc2ccccc32)c1 (stereo not given)	TEAD-YAP inh 57.9
Cc1cnc(Nc2ccc(C(F)(F)F)cc2)nc1NCc1cccc(C(F)(F)F)c1	none
O=C(NCCNC(=O)c1ccn[nH]1)c1ccn[nH]1	none
CC(C)N1CCC(=NNC(=O)c2cc(O)c(O)c(O)c2)CC1	MITF primary 84.9
COc1ccc(-c2nc(N)c3ncn(-c4ccccc4)c3n2)cn1	none
CC/C(C)=N\NC(=O)c1cc(OC)c(OC)c(OC)c1	TEAD-YAP inh 58
CC(C)Oc1ccc(C(=O)Oc2coc(CSc3ncccn3)cc2=O)cc1	none
COc1cccc(CN2CCc3nc(-c4ccccn4)nc(N4CCCC4)c3C2)c1	TEAD-YAP inh 41
CCc1ccc(NC(=O)COC(=O)c2cc(=O)c3cc(F)ccc3o2)cc1	FBW7 act 2.8
COCCNC(=O)c1oc2ccc3c(c2c1C)C(=O)CC1(CCCCC1)O3	none
COc1cccc2c1C(=O)c1c(O)c3c(c(O)c1C2=O)C[C@@](O)(C(C)=O)C[C@@H]3O[C@H]1C[C@H](N)[C@H](O)[C@H](C)O1	TEAD-YAP inh 92.7
CC12C=CC(C)(O1)C1C(=O)N(c3ccccc3)C(=O)C12 (stereo not given)	none
O=C1OC(c2ccc(Cl)cc2)=N/C1=C/c1ccccc1OC(=O)c1ccc(Br)cc1	none
COc1ccc(-c2cc3c(nn2)Nc2ccccc2S3)cc1	TEAD-YAP inh 86
COc1ccc(-n2ncc3c(NC(C)(C)C)ncnc32)cc1	TEAD-YAP inh 36
COc1ccccc1Nc1nc(N2CCN(C)CC2)c2ccccc2n1	none
CN(C)c1ccc(Nc2nc(-c3ccccc3)cs2)cc1	TEAD-YAP inh 43
c1ccc(CSc2nnc(SCc3ccccn3)s2)nc1	none
O=C(c1ccccc1[N+](=O)[O-])N(Cc1cccnc1)c1nc2ccc(F)cc2s1	none
CCOC(=O)C1=CC2(SC=C(C(=O)OCC)S2)C2=C(S1)C(C)(C)N(CC)c1ccccc12 (stereo not given)	none
Cc1nc2ncccn2c1-c1csc(Nc2ccc(Cl)cc2)n1	TEAD-YAP inh 54.3
COc1cccc(OCc2nnc(SCC(=O)N3CCCC3)n2C)c1	none
COc1ccc(C(C)=O)cc1CSc1nc2ccccc2c(=O)n1NC(=O)c1ccccc1	none
COc1ccc(C(C#N)N2CCCCCC2)cc1OC (stereo not given)	FBW7 act 2.0
